# In all, about 5,500 compounds went through this assay and about 2,000 (36%) were called active. Roughly 18% stayed inconclusive and do not appear here. This is one part of the list. A number with no mark means an inactive call. Cut-off read from the data, not from the text of the source: active = normalized growth mostly below about 0.91 (no sharp cut-off); inconclusive = no clear call, values can overlap the other calls; inactive = mostly above about 0.92.
# Experiment: chemical genetic growth profiling, strain panel (AID 1159580);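 note: tested at 20 µM; growth read once vehicle control cultures reached saturation at 30 °C; 1 = growth at the plate median or of vehicle wells; lower values mean less growth of the strain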
# Details: growth OD
# [1] = S. cerevisiae deletion strains, locus YDL101C, strain DUN1, active compounds read low
# [2] = S. cerevisiae deletion strains, locus YHR030C, strain SLT2, active compounds read low
structure (smiles),measurement,setting,value
O=C(N/C=C/c1ccsc1)Nc1cc(C(F)(F)F)cc(C(F)(F)F)c1,normalized growth,"S. cerevisiae deletion strains, locus YAR019C, strain CDC15, active compounds read low",0.968
same,normalized growth,"S. cerevisiae deletion strains, locus YBL105C, strain PKC1, active compounds read low",0.967
same,normalized growth,"S. cerevisiae deletion strains, locus YBR135W, strain CKS1, active compounds read low",0.974
same,normalized growth,"S. cerevisiae deletion strains, locus YBR136W, strain MEC1, active compounds read low",0.989
same,normalized growth,"S. cerevisiae deletion strains, locus YBR160W, strain CDC28, active compounds read low",0.976
same,normalized growth,"S. cerevisiae deletion strains, locus YDL017W, strain CDC7, active compounds read low",0.98
same,normalized growth,"S. cerevisiae deletion strains, locus YDL028C, strain MPS1, active compounds read low",0.979
same,normalized growth,[1],0.995
same,normalized growth,"S. cerevisiae deletion strains, locus YDL108W, strain KIN28, active compounds read low",0.987
same,normalized growth,"S. cerevisiae deletion strains, locus YDL132W, strain cdc53, active compounds read low",0.983
same,normalized growth,"S. cerevisiae deletion strains, locus YDL214C, strain PRR2, active compounds read low",0.643 (active)
same,normalized growth,"S. cerevisiae deletion strains, locus YDR052C, strain DBF4, active compounds read low",0.98
same,normalized growth,"S. cerevisiae deletion strains, locus YDR054C, strain cdc34, active compounds read low",0.958
same,normalized growth,"S. cerevisiae deletion strains, locus YDR226W, strain ADK1, active compounds read low",0.98
same,normalized growth,"S. cerevisiae deletion strains, locus YDR477W, strain SNF1, active compounds read low",0.61 (active)
same,normalized growth,"S. cerevisiae deletion strains, locus YER123W, strain YCK3, active compounds read low",0.44 (active)
same,normalized growth,"S. cerevisiae deletion strains, locus YER133W, strain GLC7, active compounds read low",0.63 (active)
same,normalized growth,"S. cerevisiae deletion strains, locus YFL009W, strain cdc4, active compounds read low",0.977
same,normalized growth,"S. cerevisiae deletion strains, locus YFL029C, strain CAK1, active compounds read low",0.98
same,normalized growth,"S. cerevisiae deletion strains, locus YFR003C, strain YPI1, active compounds read low",0.979
same,normalized growth,"S. cerevisiae deletion strains, locus YFR019W, strain FAB1, active compounds read low",0.639 (active)
same,normalized growth,"S. cerevisiae deletion strains, locus YFR028C, strain CDC14, active compounds read low",0.97
same,normalized growth,"S. cerevisiae deletion strains, locus YGR040W, strain KSS1, active compounds read low",0.613 (active)
same,normalized growth,"S. cerevisiae deletion strains, locus YGR052W, strain FMP48, active compounds read low",0.33 (active)
same,normalized growth,"S. cerevisiae deletion strains, locus YGR092W, strain DBF2, active compounds read low",0.254 (active)
same,normalized growth,[2],0.426 (active)
same,normalized growth,"S. cerevisiae deletion strains, locus YHR079C, strain IRE1, active compounds read low",0.457 (active)
same,normalized growth,"S. cerevisiae deletion strains, locus YHR082C, strain KSP1, active compounds read low",0.393 (active)
same,normalized growth,"S. cerevisiae deletion strains, locus YHR205W, strain SCH9, active compounds read low",0.516 (active)
same,normalized growth,"S. cerevisiae deletion strains, locus YIL147C, strain SLN1, active compounds read low",0.981
same,normalized growth,"S. cerevisiae deletion strains, locus YJL095W, strain BCK1, active compounds read low",0.505 (active)
same,normalized growth,"S. cerevisiae deletion strains, locus YJL128C, strain PBS2, active compounds read low",0.873
same,normalized growth,"S. cerevisiae deletion strains, locus YJL157C, strain FAR1, active compounds read low",0.676 (active)
same,normalized growth,"S. cerevisiae deletion strains, locus YJR016C, strain ILV3, active compounds read low",0.977
same,normalized growth,"S. cerevisiae deletion strains, locus YJR066W, strain TOR1 (second series), active compounds read low",0.507 (active)
same,normalized growth,"S. cerevisiae deletion strains, locus YJR066W, strain TOR1, active compounds read low",0.507
same,normalized growth,"S. cerevisiae deletion strains, locus YKL048C, strain ELM1, active compounds read low",0.726 (active)
same,normalized growth,"S. cerevisiae deletion strains, locus YKL067W, strain YNK1, active compounds read low",0.587 (active)
same,normalized growth,"S. cerevisiae deletion strains, locus YKL101W, strain HSL1, active compounds read low",0.387 (active)
same,normalized growth,"S. cerevisiae deletion strains, locus YKL193C, strain SDS22, active compounds read low",0.979
same,normalized growth,"S. cerevisiae deletion strains, locus YKL203C, strain TOR2, active compounds read low",0.58 (active)
same,normalized growth,"S. cerevisiae deletion strains, locus YLR113W, strain HOG1, active compounds read low",0.315 (active)
same,normalized growth,"S. cerevisiae deletion strains, locus YLR133W, strain CKI1, active compounds read low",0.597 (active)
same,normalized growth,"S. cerevisiae deletion strains, locus YLR403W, strain SFP1, active compounds read low",0.444 (active)
same,normalized growth,"S. cerevisiae deletion strains, locus YML070W, strain DAK1, active compounds read low",0.361 (active)
same,normalized growth,"S. cerevisiae deletion strains, locus YMR001C, strain CDC5, active compounds read low",0.976
same,normalized growth,"S. cerevisiae deletion strains, locus YMR205C, strain PFK2 (second series), active compounds read low",0.672 (active)
same,normalized growth,"S. cerevisiae deletion strains, locus YMR277W, strain FCP1, active compounds read low",0.966
same,normalized growth,"S. cerevisiae deletion strains, locus YNL006W, strain LST8, active compounds read low",0.979
same,normalized growth,"S. cerevisiae deletion strains, locus YNL020C, strain ARK1, active compounds read low",0.541 (active)
same,normalized growth,"S. cerevisiae deletion strains, locus YNL161W, strain CBK1, active compounds read low",0.976
same,normalized growth,"S. cerevisiae deletion strains, locus YNL183C, strain NPR1, active compounds read low",0.309 (active)
same,normalized growth,"S. cerevisiae deletion strains, locus YNL207W, strain RIO2, active compounds read low",0.976
same,normalized growth,"S. cerevisiae deletion strains, locus YNL222W, strain SSU72, active compounds read low",0.974
same,normalized growth,"S. cerevisiae deletion strains, locus YNL307C, strain MCK1 (second series), active compounds read low",0.41 (active)
same,normalized growth,"S. cerevisiae deletion strains, locus YOL078W, strain AVO1, active compounds read low",0.984
same,normalized growth,"S. cerevisiae deletion strains, locus YOL136C, strain PFK27, active compounds read low",0.555 (active)
same,normalized growth,"S. cerevisiae deletion strains, locus YOR061W, strain CKA2, active compounds read low",0.726
same,normalized growth,"S. cerevisiae deletion strains, locus YOR119C, strain RIO1, active compounds read low",0.719
same,normalized growth,"S. cerevisiae deletion strains, locus YOR231W, strain MKK1, active compounds read low",0.507 (active)
same,normalized growth,"S. cerevisiae deletion strains, locus YOR329C, strain SCD5, active compounds read low",0.981
same,normalized growth,"S. cerevisiae deletion strains, locus YPL031C, strain PHO85, active compounds read low",0.417 (active)
same,normalized growth,"S. cerevisiae deletion strains, locus YPL153C, strain RAD53, active compounds read low",0.345 (active)
same,normalized growth,"S. cerevisiae deletion strains, locus YPL204W, strain HRR25, active compounds read low",0.434 (active)
same,normalized growth,"S. cerevisiae deletion strains, locus YPL209C, strain IPL1, active compounds read low",0.968
same,normalized growth,"S. cerevisiae deletion strains, locus YPL256C, strain CLN2, active compounds read low",0.444 (active)
same,normalized growth,"S. cerevisiae deletion strains, locus YPR025C, strain CCL1, active compounds read low",0.98
same,normalized growth,"S. cerevisiae deletion strains, locus YPR106W, strain ISR1, active compounds read low",0.971
same,normalized growth,"S. cerevisiae deletion strains, locus YPR111W, strain DBF20, active compounds read low",0.958
same,normalized growth,"S. cerevisiae deletion strains, strain NNK1, active compounds read low",0.969
same,normalized growth,"S. cerevisiae deletion strains, strain TSCII, active compounds read low",0.973
COc1ccc(NC(=O)c2cc(C(F)(F)F)cc(C(F)(F)F)c2)cn1,normalized growth,"S. cerevisiae deletion strains, locus YAL013W, strain DEP1, active compounds read low",0.964
same,normalized growth,"S. cerevisiae deletion strains, locus YBR229C, strain ROT2, active compounds read low",0.938
same,normalized growth,"S. cerevisiae deletion strains, locus YCL061C, strain MRC1, active compounds read low",0.968
same,normalized growth,[1],0.928
same,normalized growth,"S. cerevisiae deletion strains, locus YDR150W, strain NUM1, active compounds read low",1.05
same,normalized growth,"S. cerevisiae deletion strains, locus YEL061C, strain CIN8, active compounds read low",0.942
same,normalized growth,"S. cerevisiae deletion strains, locus YGR078C, strain PAC10, active compounds read low",0.92 (active)
same,normalized growth,"S. cerevisiae deletion strains, locus YGR229C, strain SMI1, active compounds read low",0.959
same,normalized growth,[2],0.826
same,normalized growth,"S. cerevisiae deletion strains, locus YHR087W, strain rtc3, active compounds read low",0.925
same,normalized growth,"S. cerevisiae deletion strains, locus YJR043C, strain POL32, active compounds read low",0.959
same,normalized growth,"S. cerevisiae deletion strains, locus YJR075W, strain HOC1, active compounds read low",0.893
same,normalized growth,"S. cerevisiae deletion strains, locus YKL190W, strain CNB1, active compounds read low",0.947
same,normalized growth,"S. cerevisiae deletion strains, locus YLR039C, strain RIC1, active compounds read low",0.539 (active)
same,normalized growth,"S. cerevisiae deletion strains, locus YLR058C, strain SHM2 (second series), active compounds read low",0.926 (active)
same,normalized growth,"S. cerevisiae deletion strains, locus YLR085C, strain ARP6, active compounds read low",0.781
same,normalized growth,"S. cerevisiae deletion strains, locus YLR262C, strain YPT6, active compounds read low",0.636 (active)
same,normalized growth,"S. cerevisiae deletion strains, locus YML094W, strain GIM5, active compounds read low",0.927
same,normalized growth,"S. cerevisiae deletion strains, locus YMR219W, strain ESC1, active compounds read low",0.949
same,normalized growth,"S. cerevisiae deletion strains, locus YMR263W, strain SAP30, active compounds read low",0.98
same,normalized growth,"S. cerevisiae deletion strains, locus YNL128W, strain TEP1, active compounds read low",0.953
same,normalized growth,"S. cerevisiae deletion strains, locus YNL153C, strain GIM3, active compounds read low",0.983
same,normalized growth,"S. cerevisiae deletion strains, locus YNL298W, strain CLA4 (second series), active compounds read low",0.895
same,normalized growth,"S. cerevisiae deletion strains, locus YNL322C, strain KRE1, active compounds read low",0.938 (active)
same,normalized growth,"S. cerevisiae deletion strains, locus YNR030W, strain Alg12, active compounds read low",0.9
same,normalized growth,"S. cerevisiae deletion strains, locus YOL006C, strain TOP1, active compounds read low",0.867
same,normalized growth,"S. cerevisiae deletion strains, locus YPL055C, strain LGE1, active compounds read low",0.963
same,normalized growth,"S. cerevisiae deletion strains, locus YPL241C, strain CIN2, active compounds read low",0.908
same,normalized growth,"S. cerevisiae deletion strains, locus YPR135W, strain CTF4, active compounds read low",0.611 (active)
same,normalized growth,"S. cerevisiae strains, strain wild type, active compounds read low",0.931

# Reference: PubChem BioAssay AID1159580 (chemical genetic matrix, 2015)
